Test results as given in PubChem BioAssay AID687038 (Broad Institute, 2013).
Calls of active or inactive are those of the source.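 How the source made its calls: active means curve showing a falling signal whose half-maximal concentration is at most twice the top valid dose; inconclusive means flat curve with a moderate drop, or an unreliable fit; inactive means the rest.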

Assay: endogenous miR-21 quantity in Huh7 cells – cell-based, RT-qPCR, dry powder, selectivity assay for miR-122 inhibitor project, dose response (AID 687038)
Details: Huh7 miR-21 levels, qRT-PCR, 48 h; series mostly up to 35 µM

outcome, inactive:
C[C@H]1CN([C@@H](C)CO)C(=O)c2cc(-c3ccc(C#N)cc3)cnc2O[C@H]1CN(C)C(=O)Nc1ccc(C(F)(F)F)cc1
O=S(=O)(NCCc1ccncc1)c1ccccc1
COCC(=O)N(C)C[C@@H]1Oc2ncc(-c3ccc(C#N)cc3)cc2C(=O)N([C@@H](C)CO)C[C@@H]1C
O=C(c1ccc(CNc2c(NC3CCCCC3)c(=O)c2=O)cc1)N1CCc2ccccc21
CCN(CC)C(=O)c1cccc(NC(=O)c2ccc(Cl)cc2Cl)c1
CN(C)CCN1C(=O)c2cccc3cc(N)cc(c23)C1=O
CN1C(=O)c2cc(NC(=O)c3cccc(F)c3)ccc2OC[C@@H]2O[C@@H](CC(=O)O)CC[C@@H]21
OCc1ccc(-c2nn(Cc3ccccc3)c3ccccc23)o1
O=C(CN=C1NS(=O)(=O)c2ccccc21)Nc1ccccc1N1CCCCCC1
C[C@H]1CN([C@@H](C)CO)C(=O)c2cc(-c3ccc(C#N)cc3)cnc2O[C@H]1CN(C)Cc1cncnc1
O=C(NCCC1=CCCCC1)c1ccc2c(c1)sc1nc(-c3ccccc3)cn12
C[C@H](CO)N1C[C@H](C)[C@H](CN(C)C(=O)C2CCOCC2)Oc2cc(C#Cc3ccncc3)ccc2S1(=O)=O
C[C@@H]1CN([C@H](C)CO)S(=O)(=O)c2ccc(/C=C/c3ccccc3)cc2O[C@@H]1CN(C)C(=O)c1cccnc1
Cc1cc(C(C)(C)C)cc(S(=O)(=O)N2CCOCC2)c1C
CN1C(=O)c2cc(NC(=O)c3cccc(F)c3)ccc2OC[C@H]2O[C@@H](CC(=O)O)CC[C@H]21
CN1C(=O)c2cc(NC(=O)c3cccc(F)c3)ccc2OC[C@@H]2O[C@H](CC(=O)O)CC[C@@H]21
COc1cccc(C(=O)Nc2ccc3c(c2)C(=O)N(C)C[C@@H](OC)[C@@H](C)CN[C@@H](C)CO3)c1
CN(C)CCCOc1nn(Cc2ccccc2)c2ccccc12
CO[C@@H]1CN(C)C(=O)c2cc(NS(=O)(=O)c3ccc(Oc4ccccc4)cc3)ccc2OC[C@H](C)NC[C@@H]1C
O=C(NCc1ccccc1Cl)c1ccc(CNc2c(NC3CCCCC3)c(=O)c2=O)cc1
COCC(=O)N(C)C[C@H]1Oc2cc(-c3ccccc3F)ccc2S(=O)(=O)N([C@H](C)CO)C[C@H]1C
Nc1ccc(Oc2ccc(Br)cc2)cc1
CCCCN(CCCC)C(=O)CN(C)S(=O)(=O)c1ccc2c(c1)n(C)c(=O)c(=O)n2C
CN1C(=O)c2cc(NC(=O)c3cccc(F)c3)ccc2OC[C@H]2O[C@H](CC(=O)O)CC[C@H]21
CN1C(=O)c2cc(NC(=O)c3cccc(F)c3)ccc2OC[C@@H]2O[C@@H](CC(=O)O)CC[C@H]21
CNC[C@@H]1Oc2cc(C#CC3CCCCC3)ccc2S(=O)(=O)N([C@@H](C)CO)C[C@@H]1C
CO[C@@H]1CN(C)C(=O)c2cc(NC(=O)c3cccc(Oc4ccccc4)c3)ccc2OC[C@H](C)NC[C@@H]1C
COc1cccc(-c2ccc3c(c2)O[C@H](CN(C)C(=O)C2CCOCC2)[C@H](C)CN([C@@H](C)CO)S3(=O)=O)c1
COc1ccc(S(=O)(=O)N(C)C[C@@H]2Oc3ncc(/C=C/c4ccccc4)cc3C(=O)N([C@@H](C)CO)C[C@@H]2C)cc1
CN1C(=O)c2cc(NC(=O)c3cccc(F)c3)ccc2OC[C@H]2O[C@@H](CC(=O)O)CC[C@@H]21
CCCC#Cc1ccc2c(c1)O[C@H](CN(C)C(=O)COC)[C@H](C)CN([C@@H](C)CO)S2(=O)=O
C[C@H](CO)N1C[C@H](C)[C@@H](CN(C)C(=O)C2CCOCC2)Oc2cc(C#Cc3ccncc3)ccc2S1(=O)=O
